Data taken from PubChem BioAssay (EPA / NIEHS).
Active and inactive are the calls of the source. The calls were made as follows: active = hit-call score of the fitted dose curve at least 0.9, where 1 is the maximum; inactive = score below 0.9.

Columns and labels:
[1] = ATG_EGR_CIS: Attagene CIS-FACTORIAL HepG2 Assay for human Early Growth Response 1 (EGR1) (AID 2282938); details: HepG2 Attagene CIS-FACTORIAL EGR reporter mRNA; actives raise or lower the signal
Outline: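 Read-out: fluorescent reporter-mRNA fragments resolved by capillary electrophoresis after RT-PCR, 24 h post-dose in transiently transfected HepG2. Endogenous transcription-factor activity reported via cis-element-regulated reporter units; gain or loss fitted relative to DMSO.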

[2] = ATG_M_19_CIS: Attagene CIS-FACTORIAL HepG2 Assay for M19 Transcription Factor (Internal Marker) (AID 2282939); details: HepG2 Attagene CIS-FACTORIAL M19 internal marker reporter; actives raise or lower the signal
Outline: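 HepG2 cells transiently transfected with cis-regulated multiplexed reporter units, dosed 24 h. Reporter mRNA quantified by RT-PCR and capillary electrophoresis; internal background marker fitted bidirectionally versus DMSO.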

[3] = ATG_ERE_CIS: Attagene CIS-FACTORIAL HepG2 Assay for Estrogen Response Element (ERE) (AID 2282940); details: HepG2 ERE cis-reporter, Attagene RNA transcript; actives raise or lower the signal
Outline: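 HepG2 cells transiently transfected with multiplexed cis-element reporter units, measuring endogenous transcription factor activity; ERE reporter mRNA quantified after 24 h exposure by RT-PCR, fluorescent labelling, HpaI digestion and capillary electrophoresis. Bidirectional change versus DMSO.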

[4] = ATG_Ets_CIS: Attagene CIS-FACTORIAL HepG2 Assay for human Erythroblast Transformation Specific (ETS) (AID 2282941); details: HepG2 ETS cis-reporter transcription; AC50: actives raise or lower the signal unless noted; outcome: actives raise or lower the signal unless noted
Outline: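 Multiplexed reporter transcript profiling: HepG2, 24 h treatment, total RNA to cDNA, PCR, 6-FAM labelling, HpaI cut, capillary electrophoresis. Gain- or loss-of-signal fitted against DMSO.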

[5] = biological target: Hepatocyte nuclear factor 3-beta (Homo sapiens) (UniProt Q9Y261); test: ATG_FoxA2_CIS: Attagene CIS-FACTORIAL HepG2 Assay for human Forkhead box A2 (FOXA2) (AID 2282942); details: HepG2 cis-reporter transcription factor activity, 24 h; actives raise or lower the signal
Sequence of Hepatocyte nuclear factor 3-beta (Homo sapiens) (Q9Y261 whole entry, looked up): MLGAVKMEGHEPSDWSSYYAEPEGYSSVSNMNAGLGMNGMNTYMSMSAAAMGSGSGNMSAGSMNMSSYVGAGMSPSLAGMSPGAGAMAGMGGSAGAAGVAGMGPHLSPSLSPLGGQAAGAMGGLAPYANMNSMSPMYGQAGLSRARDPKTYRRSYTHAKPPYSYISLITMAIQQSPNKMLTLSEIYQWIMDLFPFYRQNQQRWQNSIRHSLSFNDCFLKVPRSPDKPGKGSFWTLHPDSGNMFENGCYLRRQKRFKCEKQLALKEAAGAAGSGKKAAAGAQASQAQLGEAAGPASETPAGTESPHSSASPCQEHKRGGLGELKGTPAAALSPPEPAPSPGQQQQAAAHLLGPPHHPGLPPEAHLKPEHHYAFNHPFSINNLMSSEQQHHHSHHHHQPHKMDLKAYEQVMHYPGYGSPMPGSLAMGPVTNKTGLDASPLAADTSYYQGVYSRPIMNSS
Outline: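 Readout: fluorescent reporter transcripts resolved by capillary electrophoresis after RT-PCR. Transiently transfected HepG2, 24 h compound exposure, endogenous TF activity at cis promoter elements. Gain or loss of signal fitted relative to DMSO.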

[6] = ATG_GATA_CIS: Attagene CIS-FACTORIAL HepG2 Assay for human GATA Binding Protein (AID 2282944); details: HepG2 GATA cis-element reporter, Attagene multiplex mRNA; actives raise or lower the signal
Outline: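 HepG2 cells transiently transfected with multiplexed cis-element reporter units measure endogenous GATA activity; after 24 h compound exposure, reporter mRNA quantified by RT-PCR and capillary electrophoresis. Changes fitted in both directions vs DMSO.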

[7] = ATG_GLI_CIS: Attagene CIS-FACTORIAL HepG2 Assay for human Zinc Finger Protein GLI1 (AID 2282945); details: HepG2, Attagene cis-factorial reporter mRNA, GLI element; actives raise or lower the signal
Outline: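 Bidirectional curve fits relative to DMSO, using reporter mRNA levels from RT-PCR plus capillary electrophoresis. Cells were HepG2 transiently carrying cis-regulated reporter constructs, harvested 24 h after dosing.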

[8] = biological target: Bile acid receptor (Homo sapiens) (UniProt Q96RI1); test: ATG_IR1_CIS: Attagene CIS-FACTORIAL HepG2 Assay for human Nuclear Receptor Subfamily 1 Group H Member 4 (NR1H4), IR1 submotif (AID 2282946); details: IR1 reporter transcription, actives raise or lower the signal
Sequence of Bile acid receptor (Homo sapiens) (Q96RI1 whole entry, looked up): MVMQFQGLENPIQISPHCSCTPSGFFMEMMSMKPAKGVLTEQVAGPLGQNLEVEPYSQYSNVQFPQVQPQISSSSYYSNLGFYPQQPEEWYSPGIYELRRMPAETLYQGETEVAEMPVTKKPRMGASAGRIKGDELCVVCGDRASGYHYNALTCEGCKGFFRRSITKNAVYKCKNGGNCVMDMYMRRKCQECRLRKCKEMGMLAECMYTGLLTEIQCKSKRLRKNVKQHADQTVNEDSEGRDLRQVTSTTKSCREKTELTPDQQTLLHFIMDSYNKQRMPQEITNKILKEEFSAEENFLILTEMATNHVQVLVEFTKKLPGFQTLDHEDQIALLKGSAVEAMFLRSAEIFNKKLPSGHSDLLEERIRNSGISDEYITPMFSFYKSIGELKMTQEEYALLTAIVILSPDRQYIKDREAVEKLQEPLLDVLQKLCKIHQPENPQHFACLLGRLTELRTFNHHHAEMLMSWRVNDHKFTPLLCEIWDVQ
Outline: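 HepG2 cells transiently transfected with multiplexed cis-element reporter units read endogenous transcription factor activity. After 24 h compound exposure, reporter mRNA was quantified by RT-PCR, fluorescent labelling, HpaI digestion and capillary electrophoresis; bidirectional fitting versus DMSO baseline.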

[9] = ATG_GRE_CIS: Attagene CIS-FACTORIAL HepG2 Assay for human Glucocorticoid Response Elements (GRE) (AID 2282947); details: HepG2 GRE cis-reporter, Attagene multiplex mRNA; AC50: actives raise or lower the signal unless noted; outcome: actives raise or lower the signal unless noted
Outline: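 Reporter transcripts read by RT-PCR with capillary electrophoresis fluorescence after a 24 h chemical exposure of HepG2 cells transiently transfected with multiple cis-element reporter units. Gain or loss fitted against DMSO.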

[10] = ATG_ISRE_CIS: Attagene CIS-FACTORIAL HepG2 Assay for human Interferon Regulatory Factor 1 (IRF1) binding to an Interferon-Stimulated Response Element (ISRE) (AID 2282948); details: HepG2 ISRE cis-reporter (Attagene), mRNA transcription readout; actives raise or lower the signal
Outline: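 Signal reflects induction or loss of ISRE-linked reporter mRNA in transiently transfected HepG2 cells after a 24 h treatment, detected by fluorescent RT-PCR fragments on capillary electrophoresis and normalised to DMSO.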

[11] = ATG_M_32_CIS: Attagene CIS-FACTORIAL HepG2 Assay for M32 Transcription Factor (Internal Marker) (AID 2282949); details: HepG2 Attagene cis-factorial M32 reporter, mRNA; actives raise or lower the signal;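 also: background control marker of the multiplexed CIS panel rather than a real target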
Outline: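 HepG2 transfectants (cis-regulated reporter transcription units) dosed 24 h. Reporter mRNA by RT-PCR plus CE, analysed as gain or loss relative to DMSO.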

[12] = ATG_M_06_CIS: Attagene CIS-FACTORIAL HepG2 Assay for M06 Transcription Factor (Internal Marker) (AID 2282950); details: HepG2 Attagene CIS-FACTORIAL M06 internal marker reporter; actives raise or lower the signal
Outline: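 Internal background marker within multiplexed cis-reporter HepG2 system. Cells transiently transfected, dosed 24 h; reporter mRNA measured by RT-PCR, HpaI digestion and capillary electrophoresis. Bidirectional fit relative to DMSO.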

[13] = biological target: Hypoxia-inducible factor 1-alpha (Homo sapiens) (UniProt Q16665); test: ATG_HIF1a_CIS: Attagene CIS-FACTORIAL HepG2 Assay for human Hypoxia Inducible Factor 1 (HIF1A) (AID 2282951); details: HepG2 Attagene cis-factorial HIF1a reporter transcription; actives raise or lower the signal
Sequence of Hypoxia-inducible factor 1-alpha (Homo sapiens) (Q16665 whole entry, looked up): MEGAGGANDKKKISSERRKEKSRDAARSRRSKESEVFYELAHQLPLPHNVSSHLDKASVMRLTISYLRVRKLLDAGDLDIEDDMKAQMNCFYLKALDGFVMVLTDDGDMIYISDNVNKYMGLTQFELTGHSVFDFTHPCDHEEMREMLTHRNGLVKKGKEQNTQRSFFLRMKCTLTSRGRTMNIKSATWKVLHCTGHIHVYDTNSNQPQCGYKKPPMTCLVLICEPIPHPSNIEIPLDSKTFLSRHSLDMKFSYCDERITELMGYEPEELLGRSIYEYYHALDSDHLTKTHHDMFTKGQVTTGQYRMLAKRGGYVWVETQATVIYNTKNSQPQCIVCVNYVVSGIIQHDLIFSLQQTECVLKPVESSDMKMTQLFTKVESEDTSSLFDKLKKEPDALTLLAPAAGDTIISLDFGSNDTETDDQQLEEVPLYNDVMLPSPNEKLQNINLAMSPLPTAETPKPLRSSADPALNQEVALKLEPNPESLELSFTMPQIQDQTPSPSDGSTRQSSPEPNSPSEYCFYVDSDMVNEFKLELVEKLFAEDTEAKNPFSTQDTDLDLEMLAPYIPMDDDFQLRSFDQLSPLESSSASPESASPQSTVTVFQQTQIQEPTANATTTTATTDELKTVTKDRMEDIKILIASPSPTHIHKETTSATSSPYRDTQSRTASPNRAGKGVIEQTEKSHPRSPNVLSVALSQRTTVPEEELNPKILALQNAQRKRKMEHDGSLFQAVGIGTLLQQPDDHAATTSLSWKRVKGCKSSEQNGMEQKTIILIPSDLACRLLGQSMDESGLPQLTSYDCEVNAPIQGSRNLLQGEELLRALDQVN
Outline: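 RT-PCR/capillary electrophoresis fluorescence readout of reporter transcripts from endogenous-TF-driven cis elements in transfected HepG2 cells, 24 h exposure; activity fitted in both directions against DMSO controls.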

[14] = biological target: Hepatocyte nuclear factor 6 (Homo sapiens) (UniProt Q9UBC0); test: ATG_HNF6_CIS: Attagene CIS-FACTORIAL HepG2 Assay for human Hepatocyte Nuclear Factor 6 (HNF6) (AID 2282952); details: HepG2 Attagene cis-factorial HNF6 reporter transcription; actives raise or lower the signal
Sequence of Hepatocyte nuclear factor 6 (Homo sapiens) (Q9UBC0 whole entry, looked up): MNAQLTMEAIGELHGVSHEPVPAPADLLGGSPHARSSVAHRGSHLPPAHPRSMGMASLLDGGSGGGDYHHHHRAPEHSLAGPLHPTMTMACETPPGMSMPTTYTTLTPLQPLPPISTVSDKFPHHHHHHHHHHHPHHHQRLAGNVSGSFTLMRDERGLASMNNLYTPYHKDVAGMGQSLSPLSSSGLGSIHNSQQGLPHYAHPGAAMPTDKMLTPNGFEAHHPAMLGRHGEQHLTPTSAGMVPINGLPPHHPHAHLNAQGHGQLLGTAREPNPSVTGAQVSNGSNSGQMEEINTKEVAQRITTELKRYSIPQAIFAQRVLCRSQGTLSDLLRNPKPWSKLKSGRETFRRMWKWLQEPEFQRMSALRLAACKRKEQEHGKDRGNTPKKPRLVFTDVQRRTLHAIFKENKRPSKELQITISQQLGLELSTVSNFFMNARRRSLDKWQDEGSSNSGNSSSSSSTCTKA
Outline: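 Endogenous transcription factor activity in human HepG2 liver cells was captured through cis-regulated reporter constructs. After 24 h treatment, reporter mRNA was measured by RT-PCR with capillary electrophoresis, and activity was fitted in both directions relative to DMSO.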

[15] = biological target: Heat shock factor protein 1 (Homo sapiens) (UniProt Q00613); test: ATG_HSE_CIS: Attagene CIS-FACTORIAL HepG2 Assay for human Heat Shock Transcription Factor 1 (HSE) (AID 2282953); details: HepG2 HSE cis-reporter, Attagene RNA transcription; actives raise or lower the signal
Sequence of Heat shock factor protein 1 (Homo sapiens) (Q00613 whole entry, looked up): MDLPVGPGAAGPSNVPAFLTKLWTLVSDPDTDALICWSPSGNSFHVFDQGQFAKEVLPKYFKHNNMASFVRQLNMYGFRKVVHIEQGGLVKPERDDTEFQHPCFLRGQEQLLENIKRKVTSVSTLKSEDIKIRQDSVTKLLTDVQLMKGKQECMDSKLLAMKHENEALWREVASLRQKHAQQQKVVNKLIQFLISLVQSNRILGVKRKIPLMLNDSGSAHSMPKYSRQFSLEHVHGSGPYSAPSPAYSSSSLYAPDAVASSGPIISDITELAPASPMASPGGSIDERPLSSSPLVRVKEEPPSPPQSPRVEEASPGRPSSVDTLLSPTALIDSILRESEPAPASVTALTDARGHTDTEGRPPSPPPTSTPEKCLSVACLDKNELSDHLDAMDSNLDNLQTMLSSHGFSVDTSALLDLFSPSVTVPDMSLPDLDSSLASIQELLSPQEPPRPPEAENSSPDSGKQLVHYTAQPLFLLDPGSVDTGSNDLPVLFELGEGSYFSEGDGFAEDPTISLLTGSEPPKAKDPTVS
Outline: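 HepG2 cells transfected with cis-promoter reporter units sensing endogenous transcription factor activity; reporter mRNA quantified 24 h post-dose by RT-PCR and capillary electrophoresis of 6-FAM-labelled products. Bidirectional fitting against DMSO.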

[16] = ATG_MRE_CIS: Attagene CIS-FACTORIAL HepG2 Assay for human Metal Responsive Element (MRE) (AID 2282954); details: HepG2 MRE cis-reporter transcription, Attagene multiplex; actives raise or lower the signal
Outline: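 Endogenous MRE-dependent transcription read as reporter mRNA in transiently transfected human HepG2 cells at 24 h. RNA reverse-transcribed, PCR-amplified, labelled and resolved by capillary electrophoresis; gain or loss relative to DMSO.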

[17] = ATG_PBREM_CIS: Attagene CIS-FACTORIAL HepG2 Assay for human Phenobarbital-responsive Enhancer Module (PBREM) (AID 2282955); details: HepG2 PBREM cis-reporter, Attagene multiplexed transcription; actives raise or lower the signal
Outline: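 Reporter mRNA read by RT-PCR, 6-FAM primer extension, HpaI digestion and capillary electrophoresis. Transfected HepG2 cells, 24 h compound exposure. Gain or loss of signal fitted bidirectionally relative to DMSO baseline.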

[18] = biological target: Paired box protein Pax-6 (Homo sapiens) (UniProt P26367); test: ATG_Pax6_CIS: Attagene CIS-FACTORIAL HepG2 Assay for human Paired Box 6 (PAX6) (AID 2282956); details: HepG2 CIS-FACTORIAL PAX6 reporter transcription, RNA readout; actives raise or lower the signal
Sequence of Paired box protein Pax-6 (Homo sapiens) (P26367 whole entry, looked up): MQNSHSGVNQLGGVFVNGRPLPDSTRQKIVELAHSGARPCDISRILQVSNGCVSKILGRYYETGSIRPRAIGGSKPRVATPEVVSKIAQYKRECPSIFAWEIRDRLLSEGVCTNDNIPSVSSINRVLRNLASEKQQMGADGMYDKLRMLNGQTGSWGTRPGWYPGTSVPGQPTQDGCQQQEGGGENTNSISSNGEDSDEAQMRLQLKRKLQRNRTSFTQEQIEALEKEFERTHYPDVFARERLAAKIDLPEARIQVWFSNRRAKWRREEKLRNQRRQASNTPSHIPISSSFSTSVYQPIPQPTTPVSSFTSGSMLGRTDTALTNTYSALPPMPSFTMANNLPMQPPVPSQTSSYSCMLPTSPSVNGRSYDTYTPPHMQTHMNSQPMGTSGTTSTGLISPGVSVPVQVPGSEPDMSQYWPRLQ
Outline: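 Values derive from bidirectional curve fitting of reporter mRNA signal relative to DMSO. HepG2 cells bearing transfected cis-regulated MRTUs were exposed for 24 h; transcripts were read by RT-PCR and capillary electrophoresis.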

[19] = ATG_PXRE_CIS: Attagene CIS-FACTORIAL HepG2 Assay for human Pregnane X Receptor Element (PXRE) (AID 2282957); details: HepG2 Attagene CIS-FACTORIAL PXRE reporter, mRNA; actives raise or lower the signal
Outline: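 Endogenous transcription factor activity in HepG2 was gauged through induction of reporter mRNA driven by a cis-regulating promoter element, sampled 24 h post-treatment. Activity was fitted in both directions against DMSO negative control.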

[20] = ATG_FoxO_CIS: Attagene CIS-FACTORIAL HepG2 Assay for human Forkhead box O (FoxO) (AID 2282943); details: HepG2 Attagene cis-reporter, FoxO element, mRNA; actives raise or lower the signal
Outline: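 Endogenous transcription factor activity read from multiplexed cis-promoter reporter transcripts in transiently transfected HepG2, 24 h after dosing. Reporter RNA measured via RT-PCR plus capillary electrophoresis of FAM-labeled products; gain or loss relative to DMSO.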

Measured: AC50

Cc1cc(C(=C2C=CC(=Nc3ccc(S(=O)(=O)O)cc3)C=C2)c2ccc(Nc3ccc(S(=O)(=O)O)cc3)cc2)cc(S(=O)(=O)O)c1N
inactive: [1] | [2] | [3] | [4] | [5] | [6] | [7] | [8] | [9] | [10] | [11] | [12] | [13] | [14] | [15] | [16] | [17] | [18] | [19]

Oc1cccc2c(O)cccc12
active: [3] 12.3 µM | [5] 85.9 nM | [19] 27.1 µM
inactive: [1] | [2] | [4] | [6] | [7] | [8] | [9] | [10] | [11] | [12] | [13] | [14] | [15] | [16] | [17] | [18]

Cn1sccc1=O
active: [1] 165 µM | [7] 148 µM | [15] 161 µM | [16] 163 µM | [18] 159 µM | [19] 142 µM
inactive: [2] | [3] | [4] | [5] | [6] | [8] | [9] | [11] | [12] | [13] | [14] | [17]

NCc1cccc(CN)c1
inactive: [1] | [2] | [3] | [4] | [5] | [20] | [6] | [8] | [9] | [10] | [11] | [12] | [14] | [16] | [17] | [18] | [19]
active: [13] 24.4 µM

CC=O
inactive: [1] | [2] | [3] | [4] | [5] | [6] | [7] | [8] | [9] | [11] | [12] | [13] | [15] | [16] | [17] | [18] | [19]
